The values that follow come from ChEMBL document CHEMBL4513155, “CO-ADD screening of University of Sydney (Australia) compounds” (2021).

Assay [1] deals with Staphylococcus aureus. As to conditions: Concentration 32 ug.mL-1; ASSAY_TEST Inhibition of Bacterial Growth; detection method Absorption (OD600); MEDIA CAMHB; plate type 384well; NBS; CORNING #3640; time 18 hr.
Assay [2] deals with Escherichia coli. As to conditions: Concentration 32 ug.mL-1; ASSAY_TEST Inhibition of Bacterial Growth; detection method Absorption (OD600); MEDIA CAMHB; plate type 384well; NBS; CORNING #3640; time 18 hr.

Measured potencies and affinities stand elsewhere.

Consider `Fc1ccc(CCOc2cncc3nnc(-c4ccc(C(F)(F)F)nc4)n23)cc1F`, for which the Inhibition (in general, the change of the read-out against control, counted positive when it falls) is recorded as 6.53% in assay [1] and 1.6% in assay [2].

With `N#Cc1ccc(-c2nnc3cncc(OCC(O)c4ccc(F)c(F)c4)n23)cc1` (centres undefined), the Inhibition in assay [1] is -3.19%; in assay [2] it was 2.25%.

Consider `COC(COc1cncc2nnc(-c3ccc(C#N)cc3)n12)c1ccc(F)c(F)c1` (centres undefined), for which the Inhibition is on record as -4.85% in assay [1] and 2.52% in assay [2].

Take `CCN1C(=O)c2cccc3c(-c4cn(CCN5CCCNCCN(CCn6cc([C@]7(O)CC[C@H]8[C@@H]9CCc%10cc(O)ccc%10[C@H]9CC[C@@]87C)nn6)CCCNCC5)nn4)ccc(c23)C1=O.OCCN1CCN(CCCN2c3ccccc3Sc3ccc(Cl)cc32)CC1.[O-][Cl+3]([O-])([O-])[O-].[O-][Cl+3]([O-])([O-])[O-].[Zn+2]`: the Inhibition in assay [1] worked out at 38.05%; in assay [2], 0.56%.

Consider `O.O=C1c2cccc3c(-n4cc(CN5CCCNCCN(Cc6cn(-c7ccc8c9c(cccc79)C(=O)N(CCCO)C8=O)nn6)CCCNCC5)nn4)ccc(c23)C(=O)N1CCCO.[Cl-].[Cl-].[Zn+2]`, for which the Inhibition in assay [1] came to 7.81%; in assay [2], 6.15%.

As to `Fc1ccc(CCOc2cncc3nnc(-c4ccc(Cl)cc4)n23)cc1F`, the Inhibition is listed as -7.02% in assay [1] and -0.47% in assay [2].

For `CN(C)C(COc1cncc2nnc(-c3ccc(C#N)cc3)n12)c1ccc(F)c(F)c1` (centres undefined), the Inhibition in assay [1] is given as -0.93%; in assay [2], 3.93%.
